Assay [1] addresses Protein kinase C gamma type (Homo sapiens) (UniProt P05129). The settings on record: at 1 µM.
The target in assay [2] is T1, Protein kinase C iota type (Homo sapiens) (UniProt P41743).
T1 sequence (whole entry): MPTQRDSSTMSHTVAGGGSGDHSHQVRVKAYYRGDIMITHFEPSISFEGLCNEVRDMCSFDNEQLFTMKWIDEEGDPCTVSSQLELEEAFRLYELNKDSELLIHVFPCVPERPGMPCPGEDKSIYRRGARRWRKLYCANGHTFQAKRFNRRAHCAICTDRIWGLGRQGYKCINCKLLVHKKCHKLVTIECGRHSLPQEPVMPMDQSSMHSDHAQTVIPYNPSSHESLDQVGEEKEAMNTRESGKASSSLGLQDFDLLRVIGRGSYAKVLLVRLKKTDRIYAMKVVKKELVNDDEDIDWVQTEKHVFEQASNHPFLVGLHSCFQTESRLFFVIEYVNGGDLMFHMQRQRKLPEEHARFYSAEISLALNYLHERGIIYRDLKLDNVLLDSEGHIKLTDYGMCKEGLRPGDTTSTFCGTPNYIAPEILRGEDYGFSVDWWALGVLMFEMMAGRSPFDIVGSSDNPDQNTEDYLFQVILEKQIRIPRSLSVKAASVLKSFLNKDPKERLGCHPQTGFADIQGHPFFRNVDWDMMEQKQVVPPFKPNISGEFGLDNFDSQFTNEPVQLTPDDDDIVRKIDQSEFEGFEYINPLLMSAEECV
Particulars: at 0.1 µM.

The target of assay [3] is T1, Protein kinase C iota type (Homo sapiens). Particulars: at 1 µM.
Assay [4] has as its target Protein kinase C theta type (Homo sapiens) (UniProt Q04759). Particulars: at 0.1 µM.
The target is the same in assay [5]. The settings on record: at 1 µM.
The target in assay [6] is Protein kinase C beta type (Homo sapiens) (UniProt P05771). The settings on record: at 0.1 µM.
Assay [7] has the same target. The settings on record: at 1 µM.
Assay [8] addresses T2, Serine/threonine-protein kinase D1 (Homo sapiens) (UniProt Q15139).
T2 sequence (whole entry): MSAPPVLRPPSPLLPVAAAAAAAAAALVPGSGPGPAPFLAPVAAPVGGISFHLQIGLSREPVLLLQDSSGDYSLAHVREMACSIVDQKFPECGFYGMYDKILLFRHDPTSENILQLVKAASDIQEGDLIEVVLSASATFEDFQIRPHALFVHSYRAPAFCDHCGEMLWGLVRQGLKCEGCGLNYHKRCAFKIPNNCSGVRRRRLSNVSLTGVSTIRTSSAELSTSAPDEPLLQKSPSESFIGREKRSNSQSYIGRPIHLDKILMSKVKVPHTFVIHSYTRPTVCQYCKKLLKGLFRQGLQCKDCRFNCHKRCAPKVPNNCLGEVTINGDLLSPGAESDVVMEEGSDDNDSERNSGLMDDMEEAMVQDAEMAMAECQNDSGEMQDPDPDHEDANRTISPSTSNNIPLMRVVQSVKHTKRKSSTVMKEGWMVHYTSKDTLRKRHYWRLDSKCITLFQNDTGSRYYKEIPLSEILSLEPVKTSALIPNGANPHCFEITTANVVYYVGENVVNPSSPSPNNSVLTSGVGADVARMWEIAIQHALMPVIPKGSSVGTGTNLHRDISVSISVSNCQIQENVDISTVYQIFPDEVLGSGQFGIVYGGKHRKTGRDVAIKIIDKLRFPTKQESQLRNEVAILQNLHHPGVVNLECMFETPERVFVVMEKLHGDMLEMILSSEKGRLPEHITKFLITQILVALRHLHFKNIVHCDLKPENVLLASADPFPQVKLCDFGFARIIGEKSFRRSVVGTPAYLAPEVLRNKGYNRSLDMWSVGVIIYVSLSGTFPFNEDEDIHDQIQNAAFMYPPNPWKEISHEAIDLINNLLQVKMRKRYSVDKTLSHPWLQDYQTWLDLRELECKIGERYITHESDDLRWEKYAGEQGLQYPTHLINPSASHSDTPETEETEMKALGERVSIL
Particulars: at 0.1 µM.

Assay [9] deals with T2, Serine/threonine-protein kinase D1 (Homo sapiens). Particulars: at 1 µM.
Assay [10] deals with T3, Serine/threonine-protein kinase D2 (Homo sapiens) (UniProt Q9BZL6).
T3 sequence (whole entry): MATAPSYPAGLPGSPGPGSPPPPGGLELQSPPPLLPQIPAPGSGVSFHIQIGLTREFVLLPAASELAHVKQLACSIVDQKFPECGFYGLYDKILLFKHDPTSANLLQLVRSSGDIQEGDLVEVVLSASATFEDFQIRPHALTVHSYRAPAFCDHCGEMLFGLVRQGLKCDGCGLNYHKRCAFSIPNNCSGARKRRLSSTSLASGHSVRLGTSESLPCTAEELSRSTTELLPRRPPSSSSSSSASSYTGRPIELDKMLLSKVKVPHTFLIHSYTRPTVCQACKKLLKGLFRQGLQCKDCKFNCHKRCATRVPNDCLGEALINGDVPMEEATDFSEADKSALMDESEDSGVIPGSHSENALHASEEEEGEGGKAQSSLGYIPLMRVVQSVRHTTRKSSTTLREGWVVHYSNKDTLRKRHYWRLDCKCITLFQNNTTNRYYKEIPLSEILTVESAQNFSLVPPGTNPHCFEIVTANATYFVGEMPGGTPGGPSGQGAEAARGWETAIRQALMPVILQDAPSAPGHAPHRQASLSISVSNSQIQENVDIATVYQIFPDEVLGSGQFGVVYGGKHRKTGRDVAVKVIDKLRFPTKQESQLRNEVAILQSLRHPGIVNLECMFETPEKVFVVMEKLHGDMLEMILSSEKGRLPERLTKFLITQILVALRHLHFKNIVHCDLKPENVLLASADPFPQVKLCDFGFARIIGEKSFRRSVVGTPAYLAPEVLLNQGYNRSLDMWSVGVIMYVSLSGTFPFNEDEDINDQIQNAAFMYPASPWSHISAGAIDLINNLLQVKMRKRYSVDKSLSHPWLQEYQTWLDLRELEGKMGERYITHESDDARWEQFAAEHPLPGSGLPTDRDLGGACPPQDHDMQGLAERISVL
Particulars: at 0.1 µM.

In assay [11] the target is T3, Serine/threonine-protein kinase D2 (Homo sapiens). Particulars: at 1 µM.
For assay [12], the target named is T4, Serine/threonine-protein kinase D3 (Homo sapiens) (UniProt O94806).
T4 sequence (whole entry): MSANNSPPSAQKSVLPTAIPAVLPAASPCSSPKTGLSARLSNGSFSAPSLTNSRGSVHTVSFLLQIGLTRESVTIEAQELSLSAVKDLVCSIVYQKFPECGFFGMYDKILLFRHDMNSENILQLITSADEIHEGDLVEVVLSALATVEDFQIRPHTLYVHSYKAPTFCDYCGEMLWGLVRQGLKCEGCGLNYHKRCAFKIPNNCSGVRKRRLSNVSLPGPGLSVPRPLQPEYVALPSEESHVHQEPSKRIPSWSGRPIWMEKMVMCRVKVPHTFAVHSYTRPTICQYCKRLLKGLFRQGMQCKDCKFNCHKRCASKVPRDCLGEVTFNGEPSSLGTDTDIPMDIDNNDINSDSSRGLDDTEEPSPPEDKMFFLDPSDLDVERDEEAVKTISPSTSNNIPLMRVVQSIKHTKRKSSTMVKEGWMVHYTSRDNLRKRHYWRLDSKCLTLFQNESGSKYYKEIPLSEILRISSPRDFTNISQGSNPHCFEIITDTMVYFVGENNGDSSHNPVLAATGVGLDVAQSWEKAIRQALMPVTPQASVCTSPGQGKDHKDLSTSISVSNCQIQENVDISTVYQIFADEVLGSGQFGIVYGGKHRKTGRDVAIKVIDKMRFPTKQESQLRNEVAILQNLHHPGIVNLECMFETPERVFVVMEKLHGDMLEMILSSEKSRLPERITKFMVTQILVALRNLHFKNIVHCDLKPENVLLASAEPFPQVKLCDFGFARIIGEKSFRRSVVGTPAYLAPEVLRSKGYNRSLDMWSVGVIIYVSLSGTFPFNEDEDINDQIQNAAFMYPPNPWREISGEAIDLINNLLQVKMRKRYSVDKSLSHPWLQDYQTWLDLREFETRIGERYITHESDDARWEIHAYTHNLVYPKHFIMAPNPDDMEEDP
The settings on record: at 0.1 µM.

Assay [13] has as its target T4, Serine/threonine-protein kinase D3 (Homo sapiens). Particulars: at 1 µM.
The target of assay [14] is T5, cGMP-dependent protein kinase 1 (Homo sapiens) (UniProt Q13976).
T5 sequence (whole entry): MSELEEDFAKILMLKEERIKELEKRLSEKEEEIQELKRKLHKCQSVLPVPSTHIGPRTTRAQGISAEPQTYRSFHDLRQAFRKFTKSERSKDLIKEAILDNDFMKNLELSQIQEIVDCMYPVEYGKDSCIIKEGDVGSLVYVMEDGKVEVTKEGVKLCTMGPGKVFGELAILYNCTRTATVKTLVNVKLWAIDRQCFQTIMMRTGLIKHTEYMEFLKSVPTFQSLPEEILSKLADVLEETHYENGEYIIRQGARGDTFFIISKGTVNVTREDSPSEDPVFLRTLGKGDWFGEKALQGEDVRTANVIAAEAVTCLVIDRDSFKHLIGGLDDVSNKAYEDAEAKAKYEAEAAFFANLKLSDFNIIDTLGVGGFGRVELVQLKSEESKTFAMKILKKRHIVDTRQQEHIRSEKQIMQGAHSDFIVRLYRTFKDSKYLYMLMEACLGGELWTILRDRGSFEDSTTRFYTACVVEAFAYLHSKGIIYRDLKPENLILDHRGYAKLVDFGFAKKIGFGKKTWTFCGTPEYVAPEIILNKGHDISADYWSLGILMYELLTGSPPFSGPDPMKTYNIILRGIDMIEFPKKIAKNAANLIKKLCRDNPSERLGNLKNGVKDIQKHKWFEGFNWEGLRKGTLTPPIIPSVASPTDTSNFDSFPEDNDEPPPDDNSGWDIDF
Particulars: at 0.1 µM.

For assay [15], the target named is T5, cGMP-dependent protein kinase 1 (Homo sapiens). Particulars: at 1 µM.
Assay [16] addresses T6, cGMP-dependent protein kinase 2 (Homo sapiens) (UniProt Q13237).
T6 sequence (whole entry): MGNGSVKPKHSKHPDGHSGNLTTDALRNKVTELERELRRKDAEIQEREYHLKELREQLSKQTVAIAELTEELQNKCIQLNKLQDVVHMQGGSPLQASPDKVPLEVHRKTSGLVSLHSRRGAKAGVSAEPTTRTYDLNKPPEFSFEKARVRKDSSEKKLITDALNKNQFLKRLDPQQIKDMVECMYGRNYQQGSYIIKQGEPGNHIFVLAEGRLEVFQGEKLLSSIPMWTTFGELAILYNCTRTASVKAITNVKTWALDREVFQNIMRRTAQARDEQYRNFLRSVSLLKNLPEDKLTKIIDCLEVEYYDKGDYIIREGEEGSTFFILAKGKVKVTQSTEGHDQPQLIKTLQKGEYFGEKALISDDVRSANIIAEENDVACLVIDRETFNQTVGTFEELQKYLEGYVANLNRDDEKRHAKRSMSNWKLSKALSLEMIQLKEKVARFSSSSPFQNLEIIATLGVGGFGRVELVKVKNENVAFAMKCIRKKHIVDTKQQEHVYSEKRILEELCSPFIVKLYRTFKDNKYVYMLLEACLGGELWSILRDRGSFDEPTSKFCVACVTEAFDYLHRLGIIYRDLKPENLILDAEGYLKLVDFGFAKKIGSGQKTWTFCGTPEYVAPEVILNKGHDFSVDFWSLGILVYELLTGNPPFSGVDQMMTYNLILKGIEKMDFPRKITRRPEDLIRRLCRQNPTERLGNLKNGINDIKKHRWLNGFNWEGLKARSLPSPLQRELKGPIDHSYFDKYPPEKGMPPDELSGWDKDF
Particulars: at 0.1 µM.

For assay [17], the target named is T6, cGMP-dependent protein kinase 2 (Homo sapiens). The settings on record: at 1 µM.
The target in assay [18] is T7, cAMP-dependent protein kinase catalytic subunit PRKX (Homo sapiens) (UniProt P51817).
T7 sequence (whole entry): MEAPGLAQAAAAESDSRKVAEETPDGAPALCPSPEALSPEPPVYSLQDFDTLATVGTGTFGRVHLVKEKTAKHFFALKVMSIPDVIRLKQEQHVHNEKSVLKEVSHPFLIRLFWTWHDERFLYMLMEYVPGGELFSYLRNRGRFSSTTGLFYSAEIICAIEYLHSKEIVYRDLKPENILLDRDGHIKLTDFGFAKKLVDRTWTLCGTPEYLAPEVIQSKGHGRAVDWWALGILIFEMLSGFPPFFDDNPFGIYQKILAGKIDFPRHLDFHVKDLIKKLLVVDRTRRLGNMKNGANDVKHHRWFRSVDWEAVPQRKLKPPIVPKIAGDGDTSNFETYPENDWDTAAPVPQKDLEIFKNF
Particulars: at 0.1 µM.

Assay [19] addresses T7, cAMP-dependent protein kinase catalytic subunit PRKX (Homo sapiens). Particulars: at 1 µM.
Assay [20] concerns the target Rho-associated protein kinase 1 (Homo sapiens) (UniProt Q13464). Particulars: at 0.1 µM.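 Note: values are mean percent inhibition of ROCK1.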

Each structure is given as a SMILES string.

Here are results for 2 molecules from ChEMBL document CHEMBL1961873, “Compounds: GSK PKIS; Assays: Nanosyn kinase panel” (2012).

Sequence of Protein kinase C theta type (Homo sapiens) (Q04759 whole entry, looked up): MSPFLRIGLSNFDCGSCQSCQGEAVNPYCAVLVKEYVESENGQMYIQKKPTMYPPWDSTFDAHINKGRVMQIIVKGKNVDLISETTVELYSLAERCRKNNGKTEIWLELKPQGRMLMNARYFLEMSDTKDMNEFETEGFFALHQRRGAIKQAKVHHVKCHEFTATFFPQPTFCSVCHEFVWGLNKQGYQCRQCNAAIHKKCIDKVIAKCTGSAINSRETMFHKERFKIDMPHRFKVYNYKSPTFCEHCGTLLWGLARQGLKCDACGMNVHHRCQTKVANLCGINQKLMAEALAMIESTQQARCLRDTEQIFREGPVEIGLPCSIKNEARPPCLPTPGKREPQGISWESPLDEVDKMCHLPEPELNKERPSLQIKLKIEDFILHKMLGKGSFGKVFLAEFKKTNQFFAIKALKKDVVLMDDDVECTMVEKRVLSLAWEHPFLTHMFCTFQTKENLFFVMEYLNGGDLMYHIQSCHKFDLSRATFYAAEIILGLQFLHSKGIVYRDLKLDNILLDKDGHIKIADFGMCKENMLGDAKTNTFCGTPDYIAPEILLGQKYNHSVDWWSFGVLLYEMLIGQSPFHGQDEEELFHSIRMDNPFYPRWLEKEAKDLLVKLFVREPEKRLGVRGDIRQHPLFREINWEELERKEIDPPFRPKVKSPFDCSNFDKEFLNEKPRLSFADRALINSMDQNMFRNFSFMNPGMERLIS
Sequence of Protein kinase C beta type (Homo sapiens) (P05771 2-671 limits assumed): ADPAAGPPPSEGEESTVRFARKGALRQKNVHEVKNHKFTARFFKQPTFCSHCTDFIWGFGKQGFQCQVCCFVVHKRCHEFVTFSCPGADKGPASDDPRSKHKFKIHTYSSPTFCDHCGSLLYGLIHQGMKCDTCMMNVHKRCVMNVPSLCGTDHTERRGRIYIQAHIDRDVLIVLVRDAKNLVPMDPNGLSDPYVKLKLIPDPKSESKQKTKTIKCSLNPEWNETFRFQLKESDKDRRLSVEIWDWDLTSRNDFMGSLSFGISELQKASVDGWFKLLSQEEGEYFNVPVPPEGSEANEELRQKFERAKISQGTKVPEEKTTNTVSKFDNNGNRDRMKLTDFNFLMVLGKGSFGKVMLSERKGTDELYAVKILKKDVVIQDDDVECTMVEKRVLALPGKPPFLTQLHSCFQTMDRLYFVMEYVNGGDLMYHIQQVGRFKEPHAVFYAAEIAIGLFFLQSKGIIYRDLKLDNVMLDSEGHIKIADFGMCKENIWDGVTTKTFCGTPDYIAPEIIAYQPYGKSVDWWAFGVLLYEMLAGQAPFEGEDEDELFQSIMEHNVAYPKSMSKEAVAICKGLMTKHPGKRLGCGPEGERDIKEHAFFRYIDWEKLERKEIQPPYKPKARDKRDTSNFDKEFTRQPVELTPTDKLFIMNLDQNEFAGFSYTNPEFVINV
Sequence of Rho-associated protein kinase 1 (Homo sapiens) (Q13464 2-1354 limits assumed): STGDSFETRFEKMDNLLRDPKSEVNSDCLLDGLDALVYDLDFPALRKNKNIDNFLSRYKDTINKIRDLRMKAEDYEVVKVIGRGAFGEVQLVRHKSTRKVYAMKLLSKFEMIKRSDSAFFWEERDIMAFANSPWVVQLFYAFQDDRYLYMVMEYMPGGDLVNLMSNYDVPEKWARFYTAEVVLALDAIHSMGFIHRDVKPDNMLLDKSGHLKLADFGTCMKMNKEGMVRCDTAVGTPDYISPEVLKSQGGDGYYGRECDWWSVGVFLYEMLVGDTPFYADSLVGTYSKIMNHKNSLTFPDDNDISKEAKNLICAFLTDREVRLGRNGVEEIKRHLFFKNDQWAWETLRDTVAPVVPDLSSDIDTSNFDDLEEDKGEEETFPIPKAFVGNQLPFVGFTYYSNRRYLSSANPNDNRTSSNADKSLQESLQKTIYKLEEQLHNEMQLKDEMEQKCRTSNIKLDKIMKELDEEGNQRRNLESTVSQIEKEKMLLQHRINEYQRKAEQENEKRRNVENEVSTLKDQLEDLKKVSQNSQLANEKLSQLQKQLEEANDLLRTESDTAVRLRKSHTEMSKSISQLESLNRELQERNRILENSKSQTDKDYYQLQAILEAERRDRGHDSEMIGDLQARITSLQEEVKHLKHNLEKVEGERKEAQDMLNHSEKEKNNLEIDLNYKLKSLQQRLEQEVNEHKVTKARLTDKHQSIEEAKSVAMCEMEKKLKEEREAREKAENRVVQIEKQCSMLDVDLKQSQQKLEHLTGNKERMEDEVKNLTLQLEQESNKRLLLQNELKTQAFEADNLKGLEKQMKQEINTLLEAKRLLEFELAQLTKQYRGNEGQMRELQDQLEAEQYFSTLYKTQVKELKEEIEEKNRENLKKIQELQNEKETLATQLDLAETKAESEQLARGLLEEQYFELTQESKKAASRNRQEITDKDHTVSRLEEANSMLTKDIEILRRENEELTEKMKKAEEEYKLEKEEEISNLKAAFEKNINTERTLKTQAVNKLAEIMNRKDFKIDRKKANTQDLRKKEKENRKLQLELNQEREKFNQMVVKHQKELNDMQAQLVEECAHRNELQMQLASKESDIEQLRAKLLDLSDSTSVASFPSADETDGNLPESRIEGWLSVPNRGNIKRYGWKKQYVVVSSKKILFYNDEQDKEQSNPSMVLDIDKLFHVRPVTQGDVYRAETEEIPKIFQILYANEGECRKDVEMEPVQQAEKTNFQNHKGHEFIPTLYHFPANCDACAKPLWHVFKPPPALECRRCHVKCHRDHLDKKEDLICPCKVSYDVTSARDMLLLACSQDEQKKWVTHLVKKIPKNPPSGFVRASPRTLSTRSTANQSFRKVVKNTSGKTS

As to `CCc1nccc2c1nc(-c1nonc1N)n2CC`, the inhibition (in general, the change of the read-out against control, counted positive when it falls) in [1] is -2.73%; in assay [2] it was -0.45%; in assay [3], 1.45%; in [4], -0.41%; in [5], 0.94%; in assay [6], 0.5%. Moreover, the inhibition in [7] amounted to 1.81%; in [8], 1.12%; in assay [9] it was 2.3%; in [10] it was 1.51%; in [11] it was 3.17%; in [12] it was 1.43%. Moreover, the inhibition in [13] is 2.71%; in [14], 0.88%; in assay [15], 7.44%; in assay [16], 2.5%; in assay [17], 21.1%; in assay [18], -0.13%. Moreover, the inhibition in assay [19] is -0.42%; in [20] it was 1.09%.
Turning to `NCc1ccc(-n2c(-c3nonc3N)nc3cnccc32)cc1`, the inhibition was found to be 42.1% in assay [1]; 4.36% in [2]; 27.5% in assay [3]; 17.2% in [4]; 59.4% in assay [5]; 7.63% in [6]. For the same molecule, the inhibition in [7] was 37.7%; in [8] it was 8.16%; in [9], 41%; in assay [10] it was 8.58%; in assay [11], 41.3%; in [12] it was 8.56%. Further, the inhibition in assay [13] came out at 40%; in [14] it was 6.05%; in assay [15], 26.6%; in [16], 16%; in assay [17], 60.2%; in assay [18] it was 5.92%. Besides, the inhibition in assay [19] was 29.4%; in assay [20] it was 80.6%.
